Measurements reported in PubChem BioAssay (NCI).
“And” between values parts separate entries of the source, which are not always exact repeats. Equal entries are not always repeated. About 83,000 compounds went through this panel and 20% of them were active in at least one assay; those are over-represented in the sample as a whole.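 Results are percent growth after 48 hours of single-concentration exposure. 100 means growth as in untreated cells, lower positive values show inhibition; negative values down to -100 show cell death.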 The source made the active and inactive calls. Rule for the calls: active = growth percent below 10; inactive = the rest.

Assays:
Test in all cases: NCI-60 one-dose screen, 48 h (100 = growth as untreated, 0 = no growth, -100 = all killed)
Conditions in all cases: 10 µM unless noted
[1] = system: NCI-H23 lung
[2] = system: NCI-H226 lung
[3] = system: NCI-H322M lung
[4] = system: HOP-62 NSCLC
[5] = system: NCI-H460 lung
[6] = system: HOP-92 NSCLC
[7] = system: NCI-H522 lung
[8] = system: A549/ATCC NSCLC
[9] = system: 786-0 renal
[10] = system: COLO 205 colon
[11] = system: DU-145 prostate
[12] = system: K-562 leukemia
[13] = system: MALME-3M melanoma
[14] = system: MDA-MB-231 breast
[15] = system: RXF 393 renal
[16] = system: SF-268 CNS
[17] = system: SF-295 CNS
[18] = system: SF-539 CNS
[19] = system: UACC-257 melanoma
[20] = system: M14 melanoma

Measured: growth

CN(C)c1ccc2nc3ccc(=O)cc-3sc2c1
1.88% (active) and 22.1% (inactive): [13]
active: [10] -10.2% and 5.66% | [17] 6.09% and -15.3% | [20] 9.73% and 7.61%
1.33% (active) and 35.9% (inactive): [8]
10.3% (inactive) and 1.75% (active): [18]
-10.8% (active) and 41.5% (inactive): [7]
-21.8% (active) and 24.8% (inactive): [19]
inactive: [1] 11.1% and 22% | [2] 71.8% | [3] 49.7% and 70% | [4] 35.5% and 60.7% | [5] 19% and 34.1% | [6] 49% and 61% | [9] 57.1% and 43.7% | [11] 35.7% and 51.2% | [12] 20.4% and 23% | [14] 30.4% and 43% | [15] 52.2% and 82% | [16] 52.9% and 63%

Brc1ccc(/C=C(/C2=NCCN2)n2ccc3ccccc32)cc1
inactive: [1] 87% | [2] 62.1% | [3] 75.7% | [4] 68.3% | [5] 76.4% | [6] 34.3% | [7] 62.7% | [8] 77.9% | [9] 81.6% | [10] 64.8% | [11] 63.1% | [12] 45.7% | [13] 75.4% | [14] 58.9% | [15] 50.6% | [16] 77.7% | [17] 85.1% | [18] 88.8% | [19] 78.8% | [20] 65.1%

O=C1C(Nc2ccc(Cl)cc2)=C(I)C(=O)c2ncccc21
inactive: [2] 88.4% | [3] 64.3% | [4] 48.1% | [5] 17.5% | [8] 35.5% | [9] 26.1% | [11] 13.6% | [15] 41.7% | [16] 28.9% | [17] 75.2% | [19] 40.2%
active: [1] 9.7% | [6] -90.4% | [7] -58.7% | [10] -45.9% | [12] 8.51% | [13] -46.5% | [14] -46.4% | [18] 7.82% | [20] -3.93%

CCOc1nc(-c2ccccc2)cc2c(O)c(C(=O)N/N=C/c3ccc(N(C)C)cc3)[nH]c(=O)c12
inactive: [1] 107% | [2] 97.1% | [3] 113% | [4] 65.2% | [5] 106% | [6] 99.9% | [7] 80.4% | [8] 107% | [9] 112% | [10] 229% | [11] 120% | [12] 105% | [13] 135% | [14] 98.8% | [15] 123% | [16] 104% | [17] 111% | [18] 99.7% | [19] 125% | [20] 119%

COc1ccc(/C(C)=C(\c2ccc(OCCN3CCOCC3)cc2)c2ccc(OC(=O)C3CCCCC3)cc2)cc1
inactive: [1] 101% | [2] 113% | [3] 99.5% | [4] 108% | [5] 107% | [6] 109% | [7] 104% | [8] 106% | [9] 104% | [10] 110% | [11] 95.7% | [12] 89.2% | [13] 97.7% | [14] 111% | [15] 121% | [16] 101% | [17] 103% | [18] 94.7% | [19] 112% | [20] 102%

CCOC(=O)C(=Cc1ccc(C#N)cc1)C(=O)OCC
active: [2] -36.3% | [7] -24.6% | [9] 0.647% | [10] 4.69% | [12] 3.59% | [13] -10.9% | [15] -62.5% | [18] -49.9%
inactive: [1] 55.5% | [3] 73.2% | [4] 104% | [5] 81.6% | [6] 58.3% | [8] 53.2% | [11] 43.8% | [14] 16.3% | [16] 28.1% | [17] 95.3% | [19] 14.6% | [20] 27%

Cc1[nH]c(C(=O)Nc2nc3ccc(NC(=O)CCN)cc3s2)c(Cl)c1Cl
active: [12] 6.04%
inactive: [1] 37.4% | [2] 86.7% | [3] 94% | [4] 74.6% | [5] 42.6% | [6] 73.9% | [7] 85.5% | [8] 95.8% | [9] 92.1% | [10] 104% | [11] 48.4% | [13] 53.8% | [14] 51% | [15] 81.9% | [16] 56.2% | [17] 95.7% | [18] 52.1% | [19] 96.8% | [20] 44.1%

N=c1ccccn1CCO
inactive: [1] 101% | [2] 107% | [3] 96.7% | [4] 110% | [5] 114% | [6] 96.5% | [7] 114% | [8] 99.3% | [9] 102% | [10] 110% | [11] 125% | [12] 108% | [13] 111% | [14] 95% | [15] 114% | [16] 110% | [17] 124% | [18] 107% | [19] 105% | [20] 102%

CC12OC(CC(O)C1O)n1c3ccccc3c3c4c(c5c6ccccc6n2c5c31)C(=O)N(CCN1CCOCC1)C4=O (stereo not given)
inactive: [3] 14.5% | [6] 19.6% | [14] 44.2% | [16] 17.9% | [19] 14.7%
active: [1] -6.63% | [2] -35.6% | [4] -11.7% | [5] -12.5% | [7] -16.3% | [8] -31.8% | [9] 1.94% | [10] -2.3% | [11] 3.22% | [12] 7.56% | [13] -18% | [15] -6.91% | [17] -14.5% | [18] 6.03% | [20] -3.54%

Cc1oc2c(Cc3ccc(NC(=O)c4ccc(Cl)cc4)cc3)ncnc2c1C(=O)NO
inactive: [1] 97.2% | [2] 86.4% | [3] 93.1% | [4] 101% | [5] 97.3% | [6] 125% | [7] 70.7% | [8] 88.5% | [9] 95% | [10] 107% | [11] 105% | [12] 78.3% | [13] 93.9% | [14] 108% | [15] 97.6% | [16] 97.6% | [17] 95.3% | [18] 104% | [19] 84% | [20] 99.6%

CN(C)CCN1C(=O)c2c(c3c4ccccc4n4c3c3c2c2ccccc2n3C2CC(O)C(O)C4(C)O2)C1=O (stereo not given)
inactive: [1] 23.1% | [2] 18.6% | [3] 34.8% | [4] 14.2% | [6] 75.9% | [9] 29.3% | [10] 18.9% | [11] 16.9% | [12] 11.4% | [13] 23.5% | [14] 58.4% | [15] 29.9% | [16] 35.2% | [18] 24.3% | [19] 34.7% | [20] 23.9%
active: [5] 2.33% | [7] -5.02% | [8] 5.47% | [17] 8.95%

Nc1nc2c(s1)CCc1cn(S(=O)(=O)c3ccccc3)cc1-2
inactive: [1] 94.5% and 104% | [2] 82.9% | [3] 93.7% and 114% | [4] 91.5% and 112% | [5] 95.1% and 101% | [6] 63.3% | [7] 82.4% and 92.9% | [8] 78.5% and 101% | [9] 92.7% and 104% | [10] 106% and 108% | [11] 100% and 114% | [12] 88.6% and 88.2% | [13] 107% and 98% | [14] 80.5% and 112% | [15] 100% and 110% | [16] 80.6% and 97.7% | [17] 94.6% and 106% | [18] 90.9% and 97.8% | [19] 86.6% and 112% | [20] 90.4% and 101%

N=C(N)c1ccc(-c2ccc(-c3ccc(Cl)c(Cl)c3)s2)cc1
inactive: [1] 63.1% | [2] 98.9% | [4] 40.8% | [6] 74.4% | [13] 78.7% | [15] 77.9% | [16] 56.2% | [17] 35.5% | [18] 52.7% | [19] 96.6% | [20] 38.1%
active: [3] -3.21% | [5] -58.7% | [7] -38.4% | [8] -51.9% | [9] -3.47% | [10] -17.9% | [11] -88.9% | [12] -11.6% | [14] -20.2%
